Test systems include SR leukemia; RPMI-8226 leukemia; OVCAR-8 ovarian; OVCAR-5 ovarian; OVCAR-4 ovarian; SK-OV-3 ovarian; IGROV1 ovarian; OVCAR-3 ovarian; HS 578T breast; NCI/ADR-RES ovarian.
Holding throughout (assay): NCI-60 one-dose screen, 48 h (100 = growth as untreated, 0 = no growth, -100 = all killed)
Holding throughout (settings): 10 µM

About 83,000 compounds went through this panel and 20% of them were active in at least one assay; those are over-represented in the sample as a whole.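 Note: values are percent growth. 100 is the growth of untreated cells, values between 100 and 0 indicate rising inhibition; between -100 and 0 indicates cell death.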 Values without a mark were called inactive. Activity calls are given as the source filed them. Rule for the calls: active = growth percent below 10; inactive = the rest.

Consider `O=C(NO)c1ccc(-c2nc3ccc4[nH]ncc4c3c3c2CCCC3)cc1`, for which the growth in the assay with SR leukemia was -13.8% (active); with RPMI-8226 leukemia it was -9.23% (active); with OVCAR-8 ovarian, -16.7% (active); with OVCAR-5 ovarian it was -1.66% (active); in the assay on OVCAR-4 ovarian it was -4.75% (active); in the assay on SK-OV-3 ovarian it was 21.1%. Besides, the growth in the assay on IGROV1 ovarian is -18.9% (active); in the assay with OVCAR-3 ovarian it was -57% (active); in the assay on HS 578T breast, -29.8% (active); in the assay on NCI/ADR-RES ovarian, -4.37% (active).

For `CN1C/C(=C\c2ccc(O)cc2O)c2[o+]c3cc(O)ccc3cc2C1`, the growth is 2.85% (active) with SR leukemia; 33% in the assay on RPMI-8226 leukemia; 62.7% in the assay on OVCAR-8 ovarian; 72.1% in the assay on OVCAR-5 ovarian; 68.2% with OVCAR-4 ovarian; 105% in the assay on SK-OV-3 ovarian. Further, the growth is 34.8% with IGROV1 ovarian, -8.86% (active) in the assay with OVCAR-3 ovarian, 50.1% with HS 578T breast and 107% in the assay with NCI/ADR-RES ovarian.

Turning to `COc1cccc(-c2ccnc(/N=C(\N)Nc3ccc(S(=O)(=O)Nc4nc(C)cc(C)n4)cc3)n2)c1`, the growth with SR leukemia was 100%; in the assay with RPMI-8226 leukemia it was 90.1%; in the assay on OVCAR-8 ovarian, 102%; with OVCAR-5 ovarian, 107%; in the assay on OVCAR-4 ovarian, 96%; with SK-OV-3 ovarian it was 84%. For the same compound, the growth is 83.4% in the assay with IGROV1 ovarian, 99.3% in the assay with OVCAR-3 ovarian, 86.4% with HS 578T breast and 103% in the assay with NCI/ADR-RES ovarian.

Regarding `O=C(NO)c1ccc(CNC(=O)[C@H]2Cc3c([nH]c4ccccc34)[C@H](c3ccccc3)N2)cc1`, the growth in the assay with SR leukemia is 23.8%; with RPMI-8226 leukemia, 15.1%; with OVCAR-8 ovarian, 24.7%; in the assay with OVCAR-5 ovarian, 15.3%; in the assay on OVCAR-4 ovarian, 53.7%; in the assay with SK-OV-3 ovarian it was -3.43% (active). Besides, the growth in the assay with IGROV1 ovarian is 46.9%; in the assay with OVCAR-3 ovarian, 22.7%; in the assay on HS 578T breast it was 17.3%; in the assay with NCI/ADR-RES ovarian, 63%.

Take `CCOc1ccc(/C=N/NC(=O)Cn2nc(Cc3ccccc3)c3onc(C)c3c2=O)cc1`: the growth is 78.1% with SR leukemia; 76.2% with RPMI-8226 leukemia; 5.16% (active) in the assay on OVCAR-8 ovarian; 60.9% in the assay with OVCAR-5 ovarian; 10.6% in the assay with OVCAR-4 ovarian; -5.84% (active) in the assay with SK-OV-3 ovarian. The growth in the assay on IGROV1 ovarian was 38.5%; with OVCAR-3 ovarian, 14.7%; in the assay with HS 578T breast, -12.7% (active); in the assay with NCI/ADR-RES ovarian it was 16.1%.

For the compound `COc1cc(/C=C/C(=O)c2ccc(S(=O)(=O)NCCNc3nc(Nc4ccc(F)cc4)nc(N(C)C)n3)cc2)cc(OC)c1OC`, the growth in the assay on SR leukemia was 3.14% (active); in the assay with RPMI-8226 leukemia it was 7.35% (active); in the assay on OVCAR-8 ovarian, -65% (active); with OVCAR-5 ovarian, -23.4% (active); in the assay on OVCAR-4 ovarian it was 22.8%; with SK-OV-3 ovarian, 109%. For the same compound, the growth with IGROV1 ovarian is -48.9% (active); with OVCAR-3 ovarian, -88.1% (active); in the assay on HS 578T breast it was 67.3%; in the assay with NCI/ADR-RES ovarian, 46.6%.

Regarding `COc1ccc(NC(=O)CSc2nnc(-c3ccc4nc(-c5ccc(Cl)cc5)[nH]c4c3)o2)cc1`, the growth was 43.5% with SR leukemia; 56.5% in the assay on RPMI-8226 leukemia; 14.1% with OVCAR-8 ovarian; 79.9% in the assay on OVCAR-5 ovarian; -2.09% (active) in the assay on OVCAR-4 ovarian; 101% in the assay with SK-OV-3 ovarian. Moreover, the growth in the assay on IGROV1 ovarian is 78.4%; in the assay on OVCAR-3 ovarian it was 55.3%; in the assay on HS 578T breast it was 35.2%; in the assay on NCI/ADR-RES ovarian it was 81.3%.

Regarding `Cn1c(O)c(N=Nc2nc(-c3cc4ccccc4oc3=O)cs2)c2cc(Br)ccc21`, the growth in the assay with SR leukemia is 71.7%; in the assay with RPMI-8226 leukemia, 96.6%; in the assay on OVCAR-8 ovarian it was 79.2%; with OVCAR-5 ovarian, 86.5%; in the assay on OVCAR-4 ovarian it was 80.9%; with SK-OV-3 ovarian, 57.7%. The growth with IGROV1 ovarian is 64.2%; in the assay on OVCAR-3 ovarian, 96.4%; with HS 578T breast, 17.5%; in the assay on NCI/ADR-RES ovarian, 68.4%.

Take `O=C1CCC(N2Cc3cc(NC(=O)COc4ccccc4)ccc3C2=O)C(=O)N1` (stereo not given): the growth with SR leukemia is 73.1%; with RPMI-8226 leukemia, 65%; in the assay on OVCAR-8 ovarian it was 47.8%; with OVCAR-5 ovarian, 83.3%; in the assay on OVCAR-4 ovarian it was 72.2%; with SK-OV-3 ovarian, 99.2%. In addition, the growth is 45.8% with IGROV1 ovarian, 85.8% with OVCAR-3 ovarian, 36.3% in the assay with HS 578T breast and 37.8% with NCI/ADR-RES ovarian.

`Nc1nnc(-c2c[nH]c3ncccc23)c(-c2c[nH]c3ccc(Br)cc23)n1`: the growth is 19.1% with SR leukemia; 38.7% with RPMI-8226 leukemia; 46.2% in the assay on OVCAR-8 ovarian; 68.2% in the assay on OVCAR-5 ovarian; 55.7% in the assay on OVCAR-4 ovarian; 55.3% in the assay with SK-OV-3 ovarian. Besides, the growth was 25.7% in the assay with IGROV1 ovarian, 52.6% in the assay with OVCAR-3 ovarian, 33.7% with HS 578T breast and 98.6% in the assay with NCI/ADR-RES ovarian.

As to `CC(C)c1ccc(C(=O)Nc2sc3c(c2C(N)=O)CCC(=O)C3=O)cc1`, the growth in the assay on SR leukemia was 72.8%; in the assay with RPMI-8226 leukemia it was 85%; with OVCAR-8 ovarian it was 94.2%; in the assay with OVCAR-5 ovarian, 114%; with OVCAR-4 ovarian, 91.5%; with SK-OV-3 ovarian, 89.4%. Further, the growth with IGROV1 ovarian is 72.4%; in the assay on OVCAR-3 ovarian, 87%; in the assay with HS 578T breast it was 93.7%; in the assay with NCI/ADR-RES ovarian, 97.4%.

For `O=C(NO)c1ccc(Cn2ccc3c(Nc4ccccc4)ncnc32)cc1`, the growth with SR leukemia is 11.9%; in the assay on RPMI-8226 leukemia it was 20.3%; with OVCAR-8 ovarian, -21.4% (active); in the assay with OVCAR-5 ovarian, 0.443% (active); in the assay with OVCAR-4 ovarian, 38.7%; with SK-OV-3 ovarian it was -7.35% (active). Further, the growth in the assay on IGROV1 ovarian is -30.8% (active); in the assay with OVCAR-3 ovarian, 19.7%; with HS 578T breast it was 9.25% (active); in the assay on NCI/ADR-RES ovarian it was -29.4% (active).

On to `O=C(Cn1nc(-c2ccccc2)ccc1=O)NN1C(=O)c2ccccc2C1=O`, for which the growth in the assay on SR leukemia was 91.4%; in the assay on RPMI-8226 leukemia, 95.7%; in the assay with OVCAR-8 ovarian, 81.9%; in the assay on OVCAR-5 ovarian, 120%; in the assay with OVCAR-4 ovarian, 94.7%; in the assay with SK-OV-3 ovarian, 117%. Also, the growth was 124% with IGROV1 ovarian, 125% in the assay with OVCAR-3 ovarian, 73.4% in the assay on HS 578T breast and 91.2% with NCI/ADR-RES ovarian.

The record behind these values is PubChem BioAssay (NCI).
